aGlu spleen mod: lysosomal alpha-glucosidase (human) modulation | P10253 | human spleen homogenate, 4-MU-alpha-glucoside fluorescence | Potency, µM (doses to about 79.9 µM), actives largely listed as inhibitors | actives 0.006% (n = 240,000) | AID 2112
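AC50 values come from Hill-equation fits of concentration-response data, normalized to no-enzyme and full-activity controls. Enzyme source: 1 ug human spleen homogenate; 1 mM fluorogenic 4-MU glucoside, pH 5.0 citrate buffer, 37 C, 40 min.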
GAA inhib: inhibitors of human lysosomal alpha-glucosidase | P10253 | purified human GAA, 4-MU-alpha-glucoside fluorescence | Potency, µM (titrated, usually from 76.9 µM), most hits filed as inhibitors | actives 0.005% (n = 200,000)
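Human alpha-glucosidase, 4 nM, pre-mixed with test compounds before 400 uM 4-methylumbelliferyl substrate; 20 min room temperature at pH 5.0. Fluorescence read after pH 10 stop; AC50 values from Hill-equation fits.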
aGal spleen mod: alpha-galactosidase A (human) modulation; human spleen homogenate, 4MU-alpha-Gal fluorescence, 40 min; Potency, µM (top dose mostly 80 µM), most hits filed as inhibitors; actives 0.008% (n = 240,000); AID 2107
Target sequence (P06280 32-429 limits assumed): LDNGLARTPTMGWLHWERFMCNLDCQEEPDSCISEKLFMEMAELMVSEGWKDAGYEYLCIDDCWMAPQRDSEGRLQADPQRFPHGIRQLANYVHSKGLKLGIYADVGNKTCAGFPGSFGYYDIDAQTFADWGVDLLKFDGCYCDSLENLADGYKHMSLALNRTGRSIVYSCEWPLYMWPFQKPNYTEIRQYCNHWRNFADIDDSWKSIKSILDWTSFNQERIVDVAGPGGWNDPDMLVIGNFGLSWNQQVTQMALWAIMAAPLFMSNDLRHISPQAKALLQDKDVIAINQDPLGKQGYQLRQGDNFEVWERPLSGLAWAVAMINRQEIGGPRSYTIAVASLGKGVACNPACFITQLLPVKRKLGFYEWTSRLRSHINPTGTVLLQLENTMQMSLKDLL
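Human spleen homogenate (1 ug) as enzyme source, 4-methylumbelliferyl-alpha-D-galactopyranoside 1 mM final, citrate/phosphate pH 5.0 with 0.01% Tween-20. Compounds 40 min at 37C, NaOH/glycine stop; fluorescence Ex 365/Em 440, Hill-fit AC50.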
N370S GC mod: inhibits or activates N370S mutant glucocerebrosidase | Potency, µM (highest dose often 59.4 µM), most hits filed as inhibitors | actives 0.092% (n = 330,000) | P04062 | N370S GC spleen homogenate, 4MU-glucoside fluorescence
GLA inh pH 4.5: inhibitors of human alpha-galactosidase A at pH 4.5; P06280; purified enzyme, 4-MU-alpha-Gal fluorescence, pH 4.5; activity change, negative = inhibition, % at 105 µM; 230,000 tested, under 10 active; AID 1467
GAA glycogen mod: GAA glycogen-cleavage inhibition or activation; P10253; recombinant GAA, glycogen substrate, Amplex Red glucose oxidase fluorescence; Potency, µM (top dose mostly 76.4 µM), hits mostly inhibitors; actives 0.38% (n = 300,000);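 further: the screen sought inhibitors and activators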
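Natural-substrate format: glycogen cleavage by 4 nM human enzyme, glucose read by Amplex Red coupling (Ex 573, Em 610 nm). Normalized to enzyme and no-enzyme controls.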
Each line names hits and unclear results; the compound was inactive in the other large screens. Compounds with a hit are over-represented: about 0.41% of the library has one in this group of screens. The call rests on the fitted dose curve; in most records, active means well fitted curve in the direction sought with a large enough effect; inconclusive means small, poorly fitted or top-dose-only effect, or another doubt; inactive means no such curve, though single readings can be large; an effect the other way counts as inactive or inconclusive.

Cc1c2c(c(O)c3c(O)cccc13)C(=O)O[C@H]2C1C(N(C)C)C(O)=C(C(N)=O)C(=O)[C@H]1O (stereo partly specified)	none (no result: GAA inhib, GLA inh pH 4.5, GAA glycogen mod)
O=C(/C=C/c1ccc(O)c(O)c1)O[C@@H](C(=O)O)[C@@H](OC(=O)/C=C/c1ccc(O)c(O)c1)C(=O)O	none (no result: GAA inhib, GLA inh pH 4.5, GAA glycogen mod)
CCN1CCN(CC(=O)N2CCCC(C(=O)c3ccc(Oc4ccccc4)cc3)C2)CC1 (stereo unspecified)	N370S GC mod inconclusive, GAA glycogen mod 7.9µM
COC(=O)N1CCN(/[N+]([O-])=N/Oc2ccc([N+](=O)[O-])cc2[N+](=O)[O-])CC1	none (no result: GAA inhib, GLA inh pH 4.5, GAA glycogen mod)
CC(C)(C)n1nnnc1C(c1ccncc1)N1CCN(c2ccc(O)cc2)CC1 (stereo unspecified)	GAA glycogen mod 18µM
C=COC(=O)/C=C/C	none (no result: GAA inhib, GLA inh pH 4.5, GAA glycogen mod)
O=C(COc1ccc2ccccc2c1)N1CCN(c2ccccc2O)CC1	GAA glycogen mod 14µM
CCc1ccc(NC(=S)Nc2cc(OC)c(NC(=O)C(C)C)cc2OC)cc1	GAA glycogen mod 12µM
Oc1ccc(-c2csc(Nc3ncccn3)n2)c(O)c1	none
Nc1sc(-c2ccccc2)cc1C(=O)O	GAA glycogen mod 25µM
Cc1ccc2c(c1)c(CC(NC(=O)c1ccccc1Oc1ccccc1)C(=O)O)cn2C(=O)OCc1ccccc1 (stereo unspecified)	none (no result: GAA inhib, GLA inh pH 4.5, GAA glycogen mod)
COCCCNC(=S)NNC(=S)Nc1ccc(OC)cc1	GAA glycogen mod 4.5µM (no result: GAA inhib)
NS(=O)(=O)c1nn2cc(-c3ccccc3)nc2s1	none (no result: GAA inhib, GLA inh pH 4.5, GAA glycogen mod)
COCCNC(=S)N/N=C/c1ccc(N2CCOCC2)cc1	GAA glycogen mod inconclusive
CC[C@H](C)[C@H](NC(=O)[C@H](C)NC(=O)CNC(=O)[C@H](CCCN=C(N)N)NC(=O)[C@H](C)NC(=O)[C@H](CC(C)C)NC(=O)[C@H](CCC(=O)O)NC(=O)[C@H](CC(C)C)NC(=O)[C@H](C)NC(=O)[C@@H](N)CCC(=O)O)C(=O)N[C@@H](Cc1ccccc1)C(=O)N[C@@H](CCC(N)=O)C(=O)N[C@@H](C)C(=O)O	none (no result: GAA inhib, GLA inh pH 4.5, GAA glycogen mod)
O=C(COc1cccc(C(F)(F)F)c1)N1CCN(c2ccc(O)cc2)CC1	GLA inh pH 4.5 inconclusive, GAA glycogen mod 2µM
COC(=O)c1[nH]c2ccc(Cl)cc2c1NC(=O)Oc1ccccc1	GAA glycogen mod 25µM
CCOC(=O)N1CCN(c2ccc(Cl)cc2)CC1	none
CCC(C)(C)C(=O)O[C@@H]1C[C@@H](C)C=C2C=C[C@H](C)[C@H](CC[C@@H]3C[C@@H](O)CC(=O)O3)[C@H]21	GLA inh pH 4.5 inconclusive (no result: GAA inhib, GAA glycogen mod)
COc1cc(NC(=S)NC(C)=O)ccc1NC(=O)C(C)C	none
O=C(/C=C/c1ccc(O)c(O)c1)NC(=O)c1ccccc1O	GAA glycogen mod 3.5µM (no result: GAA inhib)
CC(=O)Nc1ccc2c(c1)OCO2	none
CC(C)=CCc1c(O)ccc2c1OC(c1ccc(O)c(O)c1)CC2=O (stereo unspecified)	GAA glycogen mod inconclusive (no result: GAA inhib)
O=C(O)c1cc(-c2ccc(/C=N/Nc3ccc(Cl)cc3)o2)ccc1Cl	GAA glycogen mod 28µM
O=C(CCSc1ccccc1)N1CCN(c2ccccc2)CC1	none
CC(C)C(C)NC(=O)CSc1nc2scc(-c3ccco3)c2c(=O)n1-c1ccccc1 (stereo unspecified)	N370S GC mod 1.1µM
O=C(NCc1cccs1)Nc1cccs1	GAA glycogen mod 4µM
COCCCNC(=S)N/N=C/c1ccc(OC)cc1	none
NC=O	none (no result: GAA inhib, GLA inh pH 4.5, GAA glycogen mod)
COc1ccc2nc(NNC(=O)COc3ccccc3)sc2c1	GAA glycogen mod 5µM
CCOC(=O)c1cc(-c2ccc(N)cc2)sc1N	GAA inhib inconclusive, GAA glycogen mod 14µM
COC(=O)C1=C(C(=O)OC)[C@@H]2N(C)c3ccc(OC)cc3[C@@]23C[C@@H](C(=O)OC)N(S(=O)(=O)c2c(C)noc2C)C3=N1	none (no result: GAA inhib, GAA glycogen mod)
Cc1ccccc1OCCn1cc(/C(N)=N/O)c2ccccc21	GAA glycogen mod 32µM (no result: N370S GC mod)
CCOC(=O)CNS(=O)(=O)c1ccc(F)cc1Br	none (no result: GAA inhib, GLA inh pH 4.5, GAA glycogen mod)
COCCN=c1scc(-c2ccco2)n1/N=C/c1ccc(O)c(O)c1O	none
C[C@H]1C(=O)N(S(=O)(=O)c2ccccc2[N+](=O)[O-])[C@H]1c1ccc(-c2ccccc2)cc1	none (no result: GAA inhib, GLA inh pH 4.5, GAA glycogen mod)

Assay outcomes deposited in PubChem BioAssay by National Center for Advancing Translational Sciences (NCATS).
